Test results: PubChem BioAssay AID602449 (Sanford-Burnham Center for Chemical Genomics, 2012)
Among all 360,000 compounds or so, about 5,000 (1.4%) were called active.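 Rule for the calls: active = inhibition of 50% or more, scaled per plate between neutral and stimulator controls; inactive = the rest.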 The list comes from a sample in which actives are over-represented; it also holds similar structures and randomly drawn compounds.

Assay: mitochondrial permeability transition pore inhibitors, primary screen, biochemical, isolated mouse mitochondria, absorbance (AID 602449);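 note: 0% = DMSO wells given calcium and 100% = 1 mM EGTA wells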
Details: Ca2+ swelling absorbance, 30 min, at 10 µM, active compounds read high

Compound	inhibition
O=C(Nc1ccccc1)c1ccccc1NC(=O)C(F)(F)F	57.7% (active)
CN(C)C(CNC(=O)c1cccc(S(=O)(=O)Nc2ccc(Br)cc2)c1)c1ccco1 (stereo not drawn)	-0.5% (inactive)
O=C(Nc1nnc(CCN2CCCCC2)s1)c1cccc(Cl)c1	-0.1% (inactive)
COc1ccc(C(=O)COC(=O)c2c(C)noc2C)cc1Cl	-2.4% (inactive)
N/C(=N\S(=O)(=O)c1cc(C(F)(F)F)cc(C(F)(F)F)c1)c1cccs1	35.4% (inactive)
COc1cc(NC(=S)NCc2ccc(S(N)(=O)=O)cc2)cc(OC)c1	-1% (inactive)
CSCCC1NC(=O)N(CC(=O)Nc2cccc(S(=O)(=O)N3CCCCCC3)c2)C1=O (stereo not drawn)	1.2% (inactive)
Cc1ccc(-c2nc3c(Cl)cc(C(F)(F)F)cn3c2Cc2cccc(Cl)c2)cc1	4.1% (inactive)
CCC(C(=O)OC)n1cnc2scc(-c3ccc(C)cc3)c2c1=O (stereo not drawn)	0.8% (inactive)
COc1ccc(NS(=O)(=O)c2ccc(NC(=O)c3ccc(N(C)S(C)(=O)=O)cc3)cc2)cc1	21.3% (inactive)
O=C(C1Cc2ccccc2CN1C(=O)c1ccco1)N1CCN(c2ccccc2)CC1 (stereo not drawn)	0.7% (inactive)
CC(NC(=S)Nc1ccccc1)C1COc2ccccc2O1 (stereo not drawn)	83.4% (active)
Cc1nn(C)cc1CNC(=O)Nc1ccc(Cl)cc1	92.2% (active)
O=C(/C(=C/c1cccc(Cl)c1)c1nc2ccccc2[nH]1)c1ccccc1	84.4% (active)
CCOC(=O)c1oc2c(CN3CCN(C)CC3)c(O)ccc2c(=O)c1-c1ccc(Br)cc1	9.1% (inactive)
CCCCOC(=O)CNc1nnc(SCC(=O)OCC)[nH]c1=O	77.3% (active)
COc1ccccc1NC(=O)C1=C(C)Nc2nc3ccccc3n2C1c1cccs1 (stereo not drawn)	0.9% (inactive)
CC1(C)Cc2c(cnn2-c2cccc(F)c2)C(NC(=O)c2cc[n+]([O-])cc2)C1 (stereo not drawn)	-0.8% (inactive)
COc1ccc(NC(=O)CCCN2C(=O)C(c3ccccc3)Oc3cccnc32)cc1 (stereo not drawn)	1.6% (inactive)
CSCc1cc(N(C)C)nc(SCc2ccc(Cl)cc2Cl)n1	1.1% (inactive)
O=C(CCn1nnc2ccccc2c1=O)N[C@@H](Cc1c[nH]c2ccccc12)C(=O)O	1.4% (inactive)
CC1=C(C/C=C(\C)CCCC(C)CCCC(C)CCCC(C)C)C(=O)c2ccccc2C1=O (stereo not drawn)	-2.2% (inactive)
O=c1c2ccccc2nc2n1C(CSCc1cccc(C(F)(F)F)c1)CS2 (stereo not drawn)	54% (active)
Cc1cc(Br)ccc1NC(=O)c1cnc(N2CCN(c3ccccn3)CC2)c2ccccc12	0.4% (inactive)
COc1ccc(CCOC(=O)CNC(=O)c2ccc(Cl)cc2Cl)cc1	1.4% (inactive)
CC(=O)Nc1ccc(OCC(O)CN2CCN(c3ccccc3Cl)CC2)cc1 (stereo not drawn)	-1.1% (inactive)

Compound	inhibition
CCOc1cc(-c2nc3cc(C)ccn3c2NCC2CCCO2)ccc1O (stereo not drawn)	-0.2% (inactive)
O=C1c2ccccc2C2=Nc3ccccc3SC(c3ccccc3F)C12 (stereo not drawn)	93.3% (active)
Cc1ccc(S(=O)(=O)CCC(=O)Nc2nnc(CC(C)C)s2)cc1	0.4% (inactive)
Oc1c(Cl)cc(Cl)c(Cl)c1Cc1c(O)c(Cl)cc(Cl)c1Cl	80.8% (active)
Cc1cc2nc(SCCN3CCOCC3)[nH]c2cc1C	0% (inactive)
CN1CCN(c2ncc3c(n2)CC(c2ccccc2F)CC3=O)CC1 (stereo not drawn)	1.4% (inactive)
Cc1nnc(SCC(=O)N(C(C)C)C(C)C)nc1C	-1.3% (inactive)
COc1ccc(-c2noc(CCC(=O)N3CCN(c4cccc(C)c4)CC3)n2)cc1	0.4% (inactive)
CCC(C(=O)NC(C)(C)C)n1c(-c2ccccc2)nc2ccccc21 (stereo not drawn)	1.2% (inactive)
O=C(NNC(=S)NC1CCCCC1)c1ccccc1Cl	0.2% (inactive)
O=c1c2cc(Br)ccc2nc(-c2cccc(Cl)c2)n1O	0.6% (inactive)
CCc1cccc(NC(=O)COC(=O)c2cc(=O)c3ccccc3o2)c1	0.9% (inactive)
Cc1ccc(OS(=O)Nc2cccc3nccnc23)cc1 (stereo not drawn)	-0.1% (inactive)
CCCCN(C)C(=O)C1CCN(Cc2ccccn2)CC1	-1% (inactive)
CCN1C(=O)[C@@H]2[C@@H](c3ccc(-c4cccc(Cl)c4)cc3)N3CCC[C@@]3(C(=O)OC)[C@@H]2C1=O	-1% (inactive)
Cc1ccc2c(=O)cc(C(=O)NCCc3ccc(S(N)(=O)=O)cc3)oc2c1C	-0.4% (inactive)
Fc1cc(Br)ccc1NC(=S)Nc1cccnc1	12.7% (inactive)
COC(=O)Cc1ccc(NC(=S)NCc2ccco2)cc1	-0.8% (inactive)
O=C(NCc1ccncc1)C1CCCN(S(=O)(=O)c2ccc(Br)cc2)C1 (stereo not drawn)	-0.9% (inactive)
Cc1c(C(=O)N2CCN(c3ccc(F)cc3)CC2)oc2c1C(=O)CCC2	-1% (inactive)
Cc1ccc(Oc2cc(NC(=O)CCCn3nc(C)c([N+](=O)[O-])c3C)cc([N+](=O)[O-])c2)cc1	40.9% (inactive)
O=c1c2[nH]c3ccc(Cl)cc3c2ncn1Cc1ccccn1	0.2% (inactive)
CC[C@@H](C)[C@@H](C(=O)N1CCN(C(=O)OC(C)(C)C)CC1)n1cc(CCC(=O)O)nn1	-0.6% (inactive)
CN(C)Cc1ccccc1C1(O)c2ccccc2CSc2ccccc21 (stereo not drawn)	52.8% (active)
CCOC(=O)c1ccc(NC(=O)CS(=O)(=O)c2cn(CC)c3ccccc23)cc1	1% (inactive)
CCOC(=O)/C(N=Nc1cc(C(=O)O)cc(C(=O)O)c1)=C(\O)CCl	-2.4% (inactive)

Compound	inhibition
COc1ccc(Cl)cc1NC(=O)CN(C)Cc1ccc(OC)c(OC)c1	0.9% (inactive)
O=C(Nc1ccc(OC(F)(F)F)cc1)c1ccc2c(c1)no[n+]2[O-]	82.5% (active)
COc1ccc(-c2onc(C)c2-c2ccc3c(c2)OCCO3)c(O)c1	3.2% (inactive)
COc1cccc(CNc2ncc(-c3ccccc3)n2C)c1	2% (inactive)
CN(CCc1ccccc1)C(=O)c1cccc(NC(=O)Cc2cccc(NC(=O)C3CCCN(C(=O)CCc4ccccc4)C3)c2)c1 (stereo not drawn)	-0.3% (inactive)
COc1ccc(/C=C/C(=O)c2c(O)cc(OC)cc2OC)cc1	1.2% (inactive)
O=C(Cc1ccc(-n2c(=O)[nH]c3ccccc3c2=O)cc1)N1CCN(c2cccc(Cl)c2)CC1	53% (active)
CCc1ccc(C(=O)NNC(=O)C2CCN(c3ncnc4sc(C)c(C)c34)CC2)cc1	-0.3% (inactive)
O=C(CN1C(=O)CC(c2ccccc2)=Nc2ccccc21)NC1CCCCC1	-0.4% (inactive)
CSc1ccc(/C=N/NC(=O)c2cccc(Cl)c2)cc1	3% (inactive)
CCc1nc2c(OCc3cccc(OC)c3)cccn2c1N(C)C(=O)C(C)C	-1.6% (inactive)
CCOC(=O)c1cc(=O)c2ccc(OCc3ccccc3)cc2o1	0.1% (inactive)
FC(F)(F)Oc1ccc(NC(=S)NCc2ccccc2)cc1	77.1% (active)
Cc1nc(N2CCOCC2)c2c(C)c(C(=O)Nc3ccc(C(F)(F)F)cc3)sc2n1	72.5% (active)
O=C1CSc2ccc(S(=O)(=O)NCc3ccccc3)cc2N1	-1.3% (inactive)
CCC(C)(C)c1ccc(Oc2ccc(NC(=O)COC(=O)C3=COCCO3)cc2)cc1	79.2% (active)
Cc1ccccc1C(=O)NC(=S)NC1CC1	1.7% (inactive)
COc1ccc(CC(=O)NC2CCSc3ccccc32)cc1OC (stereo not drawn)	-1.7% (inactive)
O=C(CSc1ncn[nH]1)Nc1nc(-c2cccc([N+](=O)[O-])c2)cs1	8.3% (inactive)
COc1cccc(CNc2nc3cc(-c4csc5ccccc45)sc3c(=O)n2C)c1	2.5% (inactive)
O=C(Nc1ccc(Cl)c(Cl)c1)N1CC=C(c2ccccc2)CC1	12.4% (inactive)
CCc1ccccc1NC(=O)CN(C)C(=O)COc1ccc(C)nc1[N+](=O)[O-]	14.3% (inactive)
O=C(Nc1nnc(S(=O)(=O)N2CCCCCC2)s1)c1cccc(Br)c1	79.7% (active)
CCOC(=O)c1ccc[n+](CC(=O)Nc2ccccc2OC(F)F)c1	-3.5% (inactive)
COc1cnc(SCc2ccc(Cl)c(Cl)c2)nc1Cl	0.4% (inactive)
FC(F)Oc1ccc(NC(=S)NCc2ccco2)cc1Cl	86.1% (active)
